sEH inhibitor: soluble epoxide hydrolase inhibitors, primary screen, biochemical, human sEH. Bifunctional epoxide hydrolase 2 (Homo sapiens), P34913. inhibition, % at 2 µM. 0.34% of 91,000 active. recombinant human sEH enzymatic activity assay; in the data active = inhibition above about 80%
Target sequence (P34913 whole entry, looked up): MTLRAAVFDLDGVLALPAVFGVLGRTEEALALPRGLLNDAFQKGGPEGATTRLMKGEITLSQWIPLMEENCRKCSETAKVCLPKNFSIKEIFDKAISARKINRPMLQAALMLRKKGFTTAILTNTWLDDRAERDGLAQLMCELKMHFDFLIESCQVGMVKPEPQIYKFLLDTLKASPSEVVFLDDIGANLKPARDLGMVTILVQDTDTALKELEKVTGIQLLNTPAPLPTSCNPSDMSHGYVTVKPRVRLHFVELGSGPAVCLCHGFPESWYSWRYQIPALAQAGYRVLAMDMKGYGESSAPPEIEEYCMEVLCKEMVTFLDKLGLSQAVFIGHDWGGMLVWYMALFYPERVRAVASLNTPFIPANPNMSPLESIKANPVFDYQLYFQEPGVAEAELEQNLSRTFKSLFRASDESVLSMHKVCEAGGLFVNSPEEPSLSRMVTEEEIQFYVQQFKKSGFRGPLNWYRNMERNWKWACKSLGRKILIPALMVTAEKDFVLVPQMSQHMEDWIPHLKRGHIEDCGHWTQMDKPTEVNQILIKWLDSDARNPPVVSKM
CYP2C19 activ: human CYP2C19 activators, primary screen, biochemical, luminescence | activation factor at 5 µM | recombinant CYP2C19, luciferin-H EGE luminescence; hits give high values; 0 = fully inhibited enzyme, 1 = untreated enzyme | 96,000 tested, under 10 active;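 active = activation factor of at least 2 at 5 µM in the primary screen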;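 also: 0 = wells with 2.5 mM tranylcypromine and 1 = vehicle-only wells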
CYP2C9 activ: human CYP2C9 activators, primary screen, biochemical, luminescence; 1.4% of 96,000 active; AID 1024, 2008; Cytochrome P450 2C9 (Homo sapiens), P11712; recombinant CYP2C9, luciferin-H conversion; hits give high values; factor 1 = untreated enzyme, 0 = blocked; activation factor at 5 µM;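 active = activation factor of 2 or more for CYP2C9 at a 5 µM dose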;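 also: 0 = sulfaphenazole-blocked wells and 1 = vehicle-only wells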
sEH activator: soluble epoxide hydrolase activators, primary screen, biochemical, human sEH | Bifunctional epoxide hydrolase 2 (Homo sapiens), P34913 | purified human sEH enzymatic activity, activator screen | activation, % at 2 µM | 0.04% of 91,000 active | AID 717, 2007; in the data active = activation above about 37%
CYP2C19 inhib: blockers of cytochrome P450 2C19 activity – biochemical, luminescence, ADME assay, primary screen. CYP2C19 Supersomes, luciferin-H EGE luminescence, 30 min. inhibition, % at 5 µM. P33261. 21% of 96,000 active;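 active = CYP2C19 inhibition above a set limit at 5 µM in the primary screen, cut at about 50% in these data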;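 also: plate controls were negative control wells for no effect and 2.5 mM tranylcypromine positive control for full effect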
CYP2C9 inh: blockers of cytochrome P450 2C9 activity – biochemical, luminescence, ADME assay, primary screen. CYP2C9 Supersomes, luciferin-H conversion. 20% of 96,000 active. inhibition, % at 5 µM;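 active = blocking of liver enzyme CYP2C9 beyond about 50% at 5 µM, limit read from the data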
* hit, by the source's call; nt = no result given. The list is not random: actives were taken first. Their share in the collection is about 27%.

SMILES | sEH inhibitor | CYP2C19 activ | CYP2C9 activ | sEH activator | CYP2C19 inhib | CYP2C9 inh
CC(=O)NCCC(=O)Nc1ccc(F)cc1C | 3.1 | 1 | 0.9 | -1.9 | 1.5 | 7.8
CC(C)Cc1nnc(NS(C)(=O)=O)s1 | 6.9 | 1 | 0.9 | -5.7 | -1.2 | 11.3
Cc1ccc2[nH]c3c(c2c1)CN(C(=O)CN1CCN(c2ccccc2F)CC1)CC3 | -6.6 | 0.8 | 0.5 | 6.2 | 23.1 | 52.9*
COc1cccc(C(=O)Nc2cccc(SC)c2)c1 | 7.7 | 0.1 | 0.6 | -8.2 | 87.0* | 41.3
O=C(CCSCc1ccccc1Cl)N1CCN(c2cccc(Cl)c2)CC1 | 16.6 | 0.9 | 0.4 | -14.3 | 14.4 | 62.8*
CCN(CC)C(=O)C1CCCN(Cc2ccccc2C(F)(F)F)C1 (stereo unspecified) | nt | 0.4 | 0.8 | nt | 57.5* | 21.2
CC(C)CN(CC(C)C)C(=O)C12CCC(C)(C(=O)C1)C2(C)C (stereo unspecified) | 11.7 | 0.9 | 0.9 | -11.8 | 6.2 | 7.1
CCCn1cc(S(=O)(=O)CC(=O)NC2CCCCC2)c2ccccc21 | 18.4 | nt | nt | -15.4 | nt | nt
COc1ccc(Cn2nnnc2C(c2ccccc2Cl)N2CCN(C3CCCC3)CC2)cc1 (stereo unspecified) | -8.9 | 0.2 | 0.7 | 8.4 | 78.0* | 32.6
CN1CCN(C(=O)c2cc3c(C(F)(F)F)nn(C)c3s2)CC1 | -13.7 | 1 | 1.2 | 11.4 | -3.2 | -19.6
O=C(Nc1ccc(-c2cn3ccsc3n2)cc1)c1ccc(F)c(S(=O)(=O)N2CCOCC2)c1 | 28.6 | 0.8 | 0.5 | -29.6 | 15.3 | 45.5
Cn1c(=O)oc2cc(S(=O)(=O)Nc3ccc4c(c3)OCO4)ccc21 | -32.0 | 0.2 | 0.5 | 34.1 | 79.6* | 53.4*
COc1ccc(-n2c(N)c(C(=O)NCc3ccco3)c3nc4ccccc4nc32)cc1 | -8.8 | 0.9 | 0.8 | 9.7 | 5.5 | 18.2
Nn1c(SCC(=O)N2CCOCC2)nnc1-c1ccco1 | 2.2 | 1.1 | 1 | -1.0 | -9.8 | 3.5
CCCSc1nc2c(c(=O)n1CC)SC(C)C2 (stereo unspecified) | 6.0 | 0.7 | 0.5 | -2.6 | 30.7 | 45.5
CCc1cccc(NS(=O)(=O)c2ccc3c(c2)oc(=O)n3C)c1 | nt | 0.3 | 1.1 | nt | 70.5* | -11.2
CSc1nsc(SCC(=O)Nc2ccc(C(C)=O)cc2)n1 | 10.7 | 0.5 | 0.4 | -7.8 | 49.5 | 57.4*
CC(C)c1ccc(NC(=O)C(c2ccccc2)N2CCC3(CC2)OCCO3)cc1 (stereo unspecified) | 8.2 | 0.8 | 0.9 | -5.6 | 23.2 | 6.2
O=C(/C=C/c1ccc(Cl)cc1Cl)NCc1ccncc1 | 53.1 | 0.2 | 0.2 | -53.6 | 80.8* | 75.6*
COC(=O)c1ccc(C(=O)Nc2cc(Cl)ccc2Cl)cc1NC(=O)c1ccc(N(C)C)cc1 | nt | 1.1 | 1 | nt | -8.3 | 3.7
CCOC(=O)c1ccc(Nc2nc(C(=O)OCC)nc3ccccc23)cc1 | 7.7 | 0.4 | 0.6 | -8.0 | 56.5* | 36.7
N#Cc1nc(COc2ccccc2F)oc1NCCCn1ccnc1 | -7.3 | 0 | 0.1 | 8.7 | 96.6* | 89.6*
COc1ccc(-c2nnc(SCc3nnc(-c4ccc(Cl)cc4)o3)n2-c2ccccc2)cc1 | 2.2 | 0.6 | 0.5 | -2.7 | 36.5 | 54.4*
CC(C)(C)OC(=O)N1CC2Cc3[nH]c(=O)ccc3C(C2)C1 (stereo unspecified) | 5.0 | 0.8 | 1 | -1.3 | 17.8 | -2.8
COc1ccc(CCN2C(=NC(=O)CCC(=O)O)SC3CS(=O)(=O)CC32)cc1 (stereo unspecified) | 0.7 | 1 | 0.9 | -0.2 | 0.9 | 7.8
SMILES | sEH inhibitor | CYP2C19 activ | CYP2C9 activ | sEH activator | CYP2C19 inhib | CYP2C9 inh
CC(C)(C)c1cc(C(c2cccnc2)N2CCN(CCO)CC2)cc(C(C)(C)C)c1O (stereo unspecified) | 6.8 | 0.2 | 0 | -4.3 | 79.9* | 96.0*
Cc1nc(C(F)(F)F)nc(Nc2ccc(Br)cc2)c1C#N | -2.1 | 0.4 | 1 | 2.2 | 63.9* | 1.7
CCCCC1(Cc2cccc([N+](=O)[O-])c2)C(=O)N(c2ccccc2)N(c2ccccc2)C1=O | -1.4 | 0.2 | 0.2 | 1.6 | 79.6* | 80.5*
Cn1c(=O)[nH]c(=O)c2c1nc(CN1CCN(c3cccc(Cl)c3)CC1)n2CCc1ccccc1 | -1.8 | 0.9 | 0.8 | 7.0 | 12.1 | 22.7
CCCCC(CC)CNS(=O)(=O)c1ccc2c(c1)CCN2C(=O)CCC(=O)O (stereo unspecified) | -6.6 | 1 | 0.8 | 8.4 | -1.4 | 18.2
COc1ccc(C(C)=O)cc1CN(C)C | 3.4 | 1.1 | 1.2 | -5.2 | -10.1 | -19.4
O=C(NCCc1ccccc1)C1CCN(S(=O)(=O)c2cccc3nonc23)CC1 | 18.1 | 0.8 | 2.3* | -17.8 | 18.6 | -127.9
CC(C)Cc1nnc(NC(=O)CSc2nc(=O)cc(N)n2-c2ccccc2)s1 | 4.5 | 1 | 0.9 | -1.3 | 3.1 | 11.6
CCCCC(=O)NC(N1CCCCC1)C(Cl)(Cl)Cl (stereo unspecified) | -3.2 | 0.4 | 0.8 | 5.9 | 58.9* | 17.7
COc1ccccc1-c1nn2c(-c3ccc(C(C)(C)C)cc3)nnc2s1 | nt | 1 | 0.4 | nt | -1.9 | 55.6*
O=C(CCn1nnc(-c2cccs2)n1)N1CCc2ccccc2C1 | -18.5 | 0.7 | 0.8 | 19.0 | 25.5 | 22.3
Cn1c(C(O)c2ccccc2)nc(Cl)c1Cl (stereo unspecified) | nt | 0.3 | 0.9 | nt | 69.7* | 12.0
O=C(COc1ccc(Br)cc1)N1CCCCCC1 | nt | 0.1 | 0.7 | nt | 93.6* | 31.3
O=C1C2C3C=CC([C@@H]2C(=O)N1Cc1cccnc1)C31CC1 (stereo partly specified) | 11.4 | 0.3 | 0.9 | -8.2 | 72.1* | 6.3
N#C/C(=C\c1cccs1)Sc1nc2ccccc2s1 | 4.1 | 0 | 0.5 | -5.6 | 96.1* | 49.7
O=C(CN1CCN(Cc2ccc3c(c2)OCO3)CC1)c1c[nH]c2ccccc12 | 7.8 | 1 | 0.8 | -7.0 | 3.1 | 18.2
COc1cc(-c2nc3oc4ccccc4c(=O)c3c(=O)n2Cc2ccco2)cc(OC)c1OC | -5.6 | 0.8 | 0.8 | 3.6 | 22.3 | 17.6
O=S(=O)(Nc1nc2ccccc2s1)c1ccc(Br)s1 | 1.5 | 0.2 | 0 | 2.3 | 81.2* | 95.6*
COc1ccc(N(CC(=O)Nc2cc(C)ccc2C)S(=O)(=O)c2c(C)nn(C)c2C)cc1 | nt | 0.4 | 0.7 | nt | 55.4* | 29.4
CC(=O)N(CN1C(=O)c2ccccc2C1=O)c1ccccc1 | -0.3 | 0.4 | 0.7 | 0.3 | 59.3* | 28.8
Cc1cc(C)nc(NS(=O)(=O)c2ccc(Br)cc2)n1 | -4.0 | 0.8 | 1 | 5.2 | 19.9 | -4.2
Cc1cc(C)c(S(=O)(=O)N2CCC(C(N)=O)CC2)cc1C | 0.9 | 0.6 | 2.3* | 1.0 | 38.1 | -133.0
CC(=O)c1c(C)[nH]c(C(=O)CSc2nnc(-c3ccccc3)n2Cc2ccc3c(c2)OCO3)c1C | -2.0 | 0.3 | 0.8 | 1.8 | 70.3* | 18.1

Screening data as filed in PubChem.
